The list is not random: actives were taken first. Their share in the collection is about 19%.
Shiga toxin inh = blocks Shiga toxin action in Vero cells. Vero cells, Shiga toxin protein synthesis inhibition reporter. inhibition, % at 38.7 µM. 9.2% of 290,000 active. AID 2315; in the data active = inhibition mostly above about 28%, no sharp cut-off; inactive = mostly below about 43%
LASV entry inh = inhibitors of Lassa virus binding or cell entry | 1.2% of 300,000 active | AID 540256 | Lassa virus pseudotype entry inhibition, cell reporter | Potency, µM (series often up to 37.9 µM), actives largely listed as inhibitors; calls by dose curve; tested in HEK293 cells; note: nearly all actives have a fitted effect of over 50% in size
Cycloheximide cs = counter-screen hit for Shiga toxin inhibitors, cycloheximide; cell reporter, cycloheximide protein synthesis inhibition counterscreen; 12% of 300,000 active; max response, %; AID 2314; in the data active = max response mostly above about 13%, no sharp cut-off; inactive = mostly below about 14%; note: read at 38.3 µM for the half of the compounds with a filed dose
Pf growth 48h = P. falciparum growth inhibition at 48 hours (one generation) | P. falciparum luciferase growth in erythrocytes, 48 h | Potency, µM (top dose mostly 28.7 µM), usual class: inhibitors | 5.9% of 310,000 active | AID 504832
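Luminescence readout; reporter = integrated firefly luciferase in P. falciparum. RBC culture at 2% hematocrit, 0.1% parasitemia final, 37 C/5% CO2; decreased signal taken as growth inhibition.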
Marburg entry inh = Marburg virus entry inhibition. Marburg virus pseudotyped entry inhibition, cell reporter. Potency, µM (titrated, usually from 37.8 µM), most hits filed as inhibitors. 1.8% of 300,000 active. AID 540276; calls by dose curve; tested in HEK293 cells
Pf growth 96h = inhibits malaria parasite growth, 96 h. AID 504834. Potency, µM (titrated, usually from 28.7 µM), usual class: inhibitors. 6.9% of 320,000 active. P. falciparum luciferase reporter growth, 96 h
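Compounds incubated with erythrocytes infected by luciferase-expressing P. falciparum (2% hematocrit, 0.05% parasitemia final) for 96 hours, 37 C in 5% CO2. Growth inhibition scored as decreased luciferase luminescence.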
Large screens that a line does not name were inactive. Unless noted, calls come from the whole dose curve; as a rule, active = well fitted inhibition curve with a large enough effect; inconclusive = small, poorly fitted or top-dose-only effect, or another doubt; inactive = no such curve, though single readings can be large or run the other way.

COC(=O)c1ccccc1NC(=O)COc1ccccc1[N+](=O)[O-]	none
CCCCc1ccc(NC(=O)CSc2nc(=O)n(CCN(CC)CC)c3c2CCCC3)cc1	LASV entry inh inconclusive, Pf growth 48h 12µM, Marburg entry inh inconclusive, Pf growth 96h 2.1µM (no result: Shiga toxin inh, Cycloheximide cs)
COc1cc(CN2CCCCCC2)cc(OC)c1OC	none
Cc1nn(CC(=O)N(C)Cc2ccccc2)c(=O)c2cccn12	Shiga toxin inh 46 (no result: LASV entry inh, Marburg entry inh)
CCOC(=O)c1c(CSC(=N)N)n(-c2ccc(C)cc2)c2cc(Br)c(OC(C)=O)cc12	Pf growth 48h 7.4µM, Pf growth 96h 3.3µM (no result: LASV entry inh)
O=C(CCCC(=O)N(c1ccc2c(c1)OCCO2)C(C(=O)NC1CCCCC1)c1ccc(F)cc1)Nc1ccccn1 (configuration not stated)	Pf growth 48h inconclusive, Marburg entry inh inconclusive, Pf growth 96h 10.4µM
Cc1ccc(-c2nc(CCNC(=O)c3ccco3)cs2)cc1	Pf growth 48h inconclusive, Marburg entry inh inconclusive, Pf growth 96h inconclusive (no result: Shiga toxin inh, Cycloheximide cs)
Cc1ccc(NC(=O)C2CCCN2C(=O)OCc2ccccc2)cc1F (configuration not stated)	Pf growth 96h inconclusive (no result: LASV entry inh, Marburg entry inh)
Cc1ccccc1NC(=O)C[n+]1cc(-c2ccccc2)n2c1CCC2	LASV entry inh inconclusive, Pf growth 48h inconclusive, Pf growth 96h 5.86µM
O=C(CCC(=O)NNC(=O)COc1ccc(Br)cc1)NCc1ccccc1	Marburg entry inh inconclusive
O=C(Nc1cccnc1)c1ccc(Cl)c(S(=O)(=O)N2CCCCC2)c1	Pf growth 96h inconclusive
COc1cc(C2C(C#N)=C(N)N(c3cccnc3)C3=C2C(=O)CCC3)ccc1O (configuration not stated)	Pf growth 96h inconclusive (no result: Pf growth 48h)
O=C(O)c1c2c(nc3ccccc13)/C(=C/c1ccc(OC(F)F)cc1)CCC2	Shiga toxin inh 58, Cycloheximide cs 23, Marburg entry inh inconclusive
CC(NC(=O)COC(=O)c1ccc(N(C)C)cc1)c1ccccc1 (configuration not stated)	LASV entry inh inconclusive, Pf growth 48h 12µM, Marburg entry inh inconclusive
Cc1ccccc1NC(=O)Nc1ccc2c(c1)OCO2	Shiga toxin inh 77, Cycloheximide cs 44
CNC(=O)C(=O)Nc1cc2c3c(c1)C(C)C(=O)N3CCC2 (configuration not stated)	none (no result: LASV entry inh, Marburg entry inh)
Cc1sc2ncnc(SCC(=O)N3CCOCC3)c2c1C	none (no result: Shiga toxin inh, LASV entry inh, Cycloheximide cs, Marburg entry inh)
COc1cc2c(cc1OC)C(c1ccccc1)CN(C)CC2 (configuration not stated)	Pf growth 48h inconclusive, Marburg entry inh inconclusive, Pf growth 96h 15µM (no result: Shiga toxin inh, LASV entry inh, Cycloheximide cs)
CCc1cc(=O)oc2c3c(cc(OCC(=O)NCCCC(=O)O)c12)OC(C)(C)CC3	Pf growth 48h inconclusive, Pf growth 96h inconclusive (no result: LASV entry inh, Marburg entry inh)
COCCn1c(N)c(C#N)c2nc3ccccc3nc21	none (no result: Pf growth 96h)
O=[N+]([O-])/C(C=Nc1ccccc1O)=C\Nc1ccccc1O	Pf growth 48h inconclusive (no result: LASV entry inh, Marburg entry inh)
O=C(COc1ccccc1[N+](=O)[O-])N/N=C/C=C/c1ccco1	LASV entry inh inconclusive, Marburg entry inh inconclusive
COCCn1c(SC(C)C(=O)NC2CCCCC2C)nc2ccccc2c1=O (configuration not stated)	LASV entry inh inconclusive (no result: Shiga toxin inh, Cycloheximide cs)
Cc1cccc(OCC(=O)NNC(=O)CCc2ccccc2)c1	none
C/C(=N/NC(=O)c1cccs1)c1cccc(NC(=O)C2CC2)c1	Shiga toxin inh 95, Cycloheximide cs 38, Pf growth 96h inconclusive
O=C1Nc2ccccc2OC1CC(=O)N1CCCC1 (configuration not stated)	none (no result: LASV entry inh, Marburg entry inh)
COC(=O)Nc1ccc(S(=O)(=O)N2CCCCC2C(=O)O)cc1 (configuration not stated)	Pf growth 96h inconclusive
CCOc1ccc(S(=O)(=O)Nc2ccccc2SC)cc1	Pf growth 48h inconclusive
CCOc1ccc(CN2CCNC(=O)C2CC(=O)NCC2CCOCC2)cc1 (configuration not stated)	Marburg entry inh inconclusive
COc1ccc(-c2cn(CCC(=O)O)c(C)n2)cc1	none (no result: Shiga toxin inh, LASV entry inh, Cycloheximide cs, Marburg entry inh)
CC(=O)c1ccc(OCc2cc(C(=O)N3CC4C[C@@H]5CC3C[C@H](C4)C5)no2)cc1	Shiga toxin inh 84, Cycloheximide cs 47
Cc1c(C(=O)OCCOc2ccccc2)[nH]c2c1C(=O)CCC2	Shiga toxin inh 47, LASV entry inh 7.9µM, Cycloheximide cs 29, Marburg entry inh inconclusive (no result: Pf growth 48h)
CC(=O)c1cccc(NC(=O)c2ccc(N(C)S(C)(=O)=O)cc2)c1	Marburg entry inh inconclusive (no result: Pf growth 96h)
O=[N+]([O-])c1ccc(Nc2nc(N/N=C\c3ccc4c(c3)OCO4)nc(N3CCCCC3)n2)cc1	LASV entry inh inconclusive, Pf growth 48h 2.08µM, Marburg entry inh inconclusive, Pf growth 96h 2.62µM
CCOC(=O)C1CCN(S(=O)(=O)c2ccc3c(c2)NC(=O)C(C)S3)CC1 (configuration not stated)	Pf growth 48h inconclusive
O=C(NN1CCOCC1)c1ccccc1	Pf growth 48h inconclusive
O=C(C1=C[C@@H](c2coc3ccccc3c2=O)C[C@@H](OCc2ccc(CO)cc2)O1)N1CCN(Cc2ccc3c(c2)OCO3)CC1	Pf growth 48h inconclusive, Pf growth 96h inconclusive (no result: LASV entry inh, Marburg entry inh)
COc1ccccc1/C=N\Nc1ccccc1[N+](=O)[O-]	Shiga toxin inh 73, LASV entry inh inconclusive, Cycloheximide cs 49, Marburg entry inh inconclusive
CCCCCCN(C(=O)CCCCCN1C(=O)NC(c2ccc(-c3ccccc3)cc2)C(C(=O)OCc2ccccc2)=C1C)C(C(=O)NCCCC)c1ccc(O)c(C(=O)OC)c1 (configuration not stated)	Pf growth 48h 2.1µM, Pf growth 96h 2.1µM (no result: LASV entry inh, Marburg entry inh)
Nc1ccc(C(=O)OCc2nc3ccccc3s2)cc1	Shiga toxin inh 87, Cycloheximide cs 56, Marburg entry inh inconclusive
COc1ccc(CNc2cc(C)ccn2)cc1	Shiga toxin inh 97.3, Cycloheximide cs 37.5, Marburg entry inh inconclusive, Pf growth 96h inconclusive
CCOC(=O)c1ccc2nc(NC(=O)C(C)C)sc2c1	Shiga toxin inh 59, Cycloheximide cs 44 (no result: LASV entry inh, Marburg entry inh)
CC12CCC(=O)N1C(C(=O)NCCN1C(=O)S/C(=C\c3ccc(OC(F)F)cc3)C1=O)CS2 (configuration not stated)	Pf growth 48h inconclusive, Pf growth 96h inconclusive (no result: Shiga toxin inh, Cycloheximide cs)
O=C(O)Cc1ccc2sc(-c3ccccc3)nc2c1	none
CCCN1C(=O)c2cc(C(=O)NC3CCCCCC3)ccc2C1O (configuration not stated)	Shiga toxin inh 41, Cycloheximide cs 34, Pf growth 96h inconclusive (no result: LASV entry inh, Marburg entry inh)
Cc1ccc(OCC(=O)Nc2ccon2)c([N+](=O)[O-])c1	Shiga toxin inh 84.0, Cycloheximide cs 41.8 (no result: LASV entry inh, Marburg entry inh)
COC(=O)c1ccccc1NC(=O)Nc1cccs1	none
CN(CC(=O)Nc1ccccc1Br)C(=O)c1ccc(COc2ccccc2)cc1	Cycloheximide cs 19
C#Cc1ccc([C@H]2C=C(C(=O)N3CCN(Cc4ccccc4)CC3)O[C@@H](OCC)[C@@H]2CCCO)cc1	Pf growth 48h inconclusive, Pf growth 96h 10µM (no result: LASV entry inh, Marburg entry inh)
O=C(NCC1CCCCC1)C1(CC2CC(c3cccc(Br)c3)=NO2)CCNCC1 (configuration not stated)	Pf growth 96h inconclusive (no result: LASV entry inh, Marburg entry inh)
Cc1ccc(C2CCN(C(=S)NC(C)C)C2)cc1 (configuration not stated)	Shiga toxin inh 64.1
CCOC(=O)/C(=C\C=C1/Sc2ccccc2N1CC)C(C)=O	LASV entry inh 2.8µM, Pf growth 48h inconclusive, Marburg entry inh inconclusive
COc1ccccc1NC(=O)Nc1ccc2c(c1)OCCO2	Shiga toxin inh 122, Cycloheximide cs 24
Cc1ccc(OC/C(=N\O)C(C)(C)C)c([N+](=O)[O-])c1	Shiga toxin inh 75.1, LASV entry inh inconclusive, Cycloheximide cs 34.0, Marburg entry inh inconclusive
CCOc1ccc(NC(=O)Cn2c(=O)cc(C)c3c(C)nn(C)c32)cc1	none (no result: Shiga toxin inh, Cycloheximide cs, Pf growth 48h, Marburg entry inh, Pf growth 96h)

Bioassay records (PubChem)
